Compound activity (PubChem BioAssay)
An excerpt weighted towards active compounds, which were near 7% of everything screened.
AHR activator: AHR activators, primary screen, cell-based, luminescence, luciferase reporter, human; Aryl hydrocarbon receptor (Homo sapiens), P35869; AHR-responsive luciferase reporter cells; activation, % at 5 µM; 320,000 tested, 2.5% active; AID 2796, 2010; in the data active = activation above about 47%
Target sequence (P35869 whole entry, looked up): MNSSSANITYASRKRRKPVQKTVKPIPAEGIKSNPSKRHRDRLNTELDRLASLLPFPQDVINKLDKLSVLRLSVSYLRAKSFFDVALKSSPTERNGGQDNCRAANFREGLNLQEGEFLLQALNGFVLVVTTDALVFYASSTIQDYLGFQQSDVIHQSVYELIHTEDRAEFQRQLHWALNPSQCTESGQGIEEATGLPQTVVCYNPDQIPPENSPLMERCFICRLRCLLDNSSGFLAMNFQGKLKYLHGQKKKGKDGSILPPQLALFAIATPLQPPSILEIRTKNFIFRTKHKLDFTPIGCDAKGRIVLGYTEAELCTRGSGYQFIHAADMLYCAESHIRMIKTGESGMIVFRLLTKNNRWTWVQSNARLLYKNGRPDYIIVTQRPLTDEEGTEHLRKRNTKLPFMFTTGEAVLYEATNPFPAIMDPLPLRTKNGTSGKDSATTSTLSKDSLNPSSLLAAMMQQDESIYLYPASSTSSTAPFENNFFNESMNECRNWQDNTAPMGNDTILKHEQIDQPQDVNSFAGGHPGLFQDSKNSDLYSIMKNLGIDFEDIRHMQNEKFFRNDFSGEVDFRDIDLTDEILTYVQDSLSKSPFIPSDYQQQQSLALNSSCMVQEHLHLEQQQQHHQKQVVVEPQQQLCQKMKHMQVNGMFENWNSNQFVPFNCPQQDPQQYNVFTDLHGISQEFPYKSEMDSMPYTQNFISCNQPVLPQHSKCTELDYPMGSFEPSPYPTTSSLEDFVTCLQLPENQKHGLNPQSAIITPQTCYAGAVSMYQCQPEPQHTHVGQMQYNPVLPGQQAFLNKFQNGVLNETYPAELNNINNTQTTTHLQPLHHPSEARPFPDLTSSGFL
rCAG RNA binder: binders of r(CAG) RNA repeats, primary screen, biochemical, fluorescence; r(CAG) RNA repeat, TO-PRO-1 dye displacement fluorescence; inhibition, % at 3 µM; 370,000 tested, 1.3% active; AID 651821, 2012;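 active = inhibition above the plate cutoff, the mean of all test compounds on that plate plus 3 SD, cut at about 35% in these data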;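 also: higher means more dye released from RNA so lower well fluorescence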
ADAM10 inh: human ADAM10 inhibitors, primary screen, biochemical, QFRET, HTS; Disintegrin and metalloproteinase domain-containing protein 10 (Homo sapiens), O14672; inhibition, % at 7 µM; 370,000 tested, 0.62% active; AID 720582, 2013; recombinant ADAM10, EDANS/DABCYL FRET peptide cleavage, 3 h;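 active = inhibition above a per-campaign cutoff equal to the mean of compounds falling between control-based bounds plus 3 SD, cut at about 20% in these data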
NR3A LBD binder: binders of NR3A ligand-binding domain, primary screen, biophysical, differential scanning fluorimetry, uHTS; Glutamate receptor ionotropic, NMDA 3A (GRIN3A) ligand-binding domain; Tm shift relative to glycine control, % at 25 µM; NR3A LBD differential scanning fluorimetry, Tm shift; 0% = protein alone, 100% = glycine-bound protein; 340,000 tested, 2.5% active; AID 1259313, 2017;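 active = melting temperature shift of at least 10% of the positive control shift, at one fixed dose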
KLK7 zymogen act: proKLK7 zymogen activators, primary screen, biochemical, fluorescence intensity; Kallikrein-7 (Homo sapiens), P49862; purified proKLK7, EDANS-DABCYL substrate fluorescence; 100% is mature enzyme control, 0% vehicle; activation, % at 7 µM; 370,000 tested, 0.9% active;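 active = activation above the mean of all tested compounds plus 3 SD, computed per campaign excluding outliers beyond control limits, cut at about 13% in these data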
ADAM17 inh: ADAM17 inhibitors, primary screen, biochemical, QFRET; Disintegrin and metalloproteinase domain-containing protein 17 (Homo sapiens), P78536; recombinant ADAM17, EDANS/DABCYL FRET peptide cleavage; inhibition, % at 6.95 µM; 370,000 tested, 0.83% active;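 active = inhibition above the mean of compounds lying between control limits plus 3 SD, set per campaign, cut at about 8.5% in these data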
A number is an active result; - = inactive; . = no result given; ! = not confirmed by another sample.

SMILES	AHR activator	rCAG RNA binder	ADAM10 inh	NR3A LBD binder	KLK7 zymogen act	ADAM17 inh
CCOC(=O)c1sc(NC(=O)c2cccnc2)c(C#N)c1C	-	-	-	-	-	-
Cn1nc(-c2ccc(Cl)cc2)c2cc(C(=O)N3CCOCC3)sc21	55	-	-	-	-	-
COc1cccc(S(=O)(=O)N2CCN(Cc3ccc4c(c3)OCO4)CC2)c1	-	-	-	14	-	-
CN(C)C=Nc1nc2c(Br)ccc(Br)c2cc1C(=O)NCC(C)(C)C	.	-	-	.	-	-
CCOC(=O)C1=C(C)N(C)C(=O)NC1c1cc2c(cc1[N+](=O)[O-])OCO2 (stereo not drawn)	-	-	-	-	-	-
O=C(c1cccs1)N1CC[C@H]2[C@H](CCCN2Cc2ccc(F)cc2)C1	.	-	-	.	-	-
Cc1cc2[nH]c3c(c[n+](C)c4ccccc34)c2cc1C	-	-	-	-	-	-
O=C(CSc1nc2c(c(=O)n1-c1ccc(Cl)cc1)SCC2)Nc1nccs1	-	-	-	15	-	-
CN(C(=O)COC(=O)c1cc(S(=O)(=O)N2CCCCC2)ccc1Cl)c1ccccc1	-	-	-	-	-	-
Oc1ccccc1Nc1nc(NCc2ccco2)c2ccccc2n1	-	-	-	24	-	-
CCc1c(C(=O)N/N=C/c2cccs2)nnn1-c1nonc1N	-	-	-	22	-	-
O=C(Nc1ccccc1)N1CC=C(c2ccccc2)CC1	-	.	.	.	.	.
O=C(c1ccc(COc2ccccc2Cl)o1)N1CCN(Cc2ccc3c(c2)OCO3)CC1	-	-	-	15!	-	-
CC(=O)c1c(N2CCN(C)CC2)nc(=S)n(Cc2ccccc2)c1C	-	-	-	10.2	-	-
O=C(O)[C@H](O)[C@@H](O)C(=O)O	-	-	-	-	-	-
COC(=O)c1ccc(CN2C(=O)[C@]3(OCCC=C[C@H]3C)c3cc(OC)ccc32)cc1	.	-	-	.	-	-
COc1ccccc1C(=O)N1CCN(C(=O)[C@@H](Cc2ccccc2)NC(=O)[C@H]2O[C@@H](n3ccc(=O)[nH]c3=O)[C@H](O)[C@@H]2O)CC1	.	-	-	.	-	-
Cc1cccc(N/N=C/c2ccncc2)c1	-	-	-	-	-	-
COc1cccc(NC(=O)Nc2cc(Cl)ccc2C)c1	-	-	-	21	-	-
CCN(CC)S(=O)(=O)c1ccc(N/N=C/c2ccc(O)cc2O)nc1	-	-	-	24	-	-
CN1CCN(S(=O)(=O)c2ccc(NC(=O)c3ccccc3Cl)cc2)CC1	-	-	-	-	-	-
COC(=O)C1=C2c3[nH]c4ccccc4c3CCN2C(=O)CC1	54	-	-	-	-	-
C=CCN(C)C(C#Cc1ccccc1)c1ccccc1C(F)(F)F (stereo not drawn)	.	.	-	.	.	-
COc1cc2ccccc2cc1C(=O)N/N=C/c1cccs1	.	-	-	.	-	-
Cc1cc(C)n(-c2ccc(C(=O)Nc3nc4ccccc4s3)cc2)n1	-	-	-	15	-	-
SMILES	AHR activator	rCAG RNA binder	ADAM10 inh	NR3A LBD binder	KLK7 zymogen act	ADAM17 inh
CCC(C)c1ccc2oc(-c3ccc(NC(=O)Cn4cnc5c(=O)n(C)c(=O)n(C)c54)cc3)nc2c1 (stereo not drawn)	-	-	-	23.1	-	-
O=C(OCc1cn(Cc2ccccc2F)nn1)N1CCCC1	.	-	-	.	-	-
CCOC(=O)c1c(NC(=O)C2CCCCC2C(=O)O)sc2c1CCCCC2 (stereo not drawn)	-	45	-	-	-	-
O=C(N/N=C/c1ccc(Cl)cc1)c1sccc1OCc1ccc(F)cc1	-	-	-	21.8	-	-
Cc1sc2nc(SCC(=O)c3cccs3)n(Cc3ccco3)c(=O)c2c1C	-	-	-	10.8	-	-
COc1cc(C=NN2CCN(C(c3ccccc3)c3ccccc3)CC2)cc(OC)c1OC(C)=O	.	-	-	.	-	-
Cc1cccc(N/N=C/c2ccccc2O)c1	65	-	-	-	-	-
CCN(CC)CCN(C(=O)Cn1nnc(-c2ccc(C)o2)n1)C(C(=O)NC(C)(C)C)c1cccs1 (stereo not drawn)	-	-	-	-	-	-
CCCNC(=O)C1(C)CCCN(C(=O)c2ccccc2F)C1 (stereo not drawn)	.	-	-	.	-	-
Cc1cc(C)c(C)c(OCCCn2ccnc2)c1	58.0	-	-	-	-	-
Cc1ccc(NC(=O)c2cccc(S(=O)(=O)N3CCN(c4ccccc4)CC3)c2)nc1	-	-	-	28	-	-
COc1ccc2c(c1)oc(=O)c1c3ccccc3[nH]c21	.	-	-	21	-	-
Cc1cc(N/N=C/c2cccc(Cl)c2)nc(NCc2ccccc2)n1	-	-	-	15	-	-
CCOC(=O)c1ccc2nc(NC(=O)c3cccs3)sc2c1	-	-	-	42.4	-	-
Cc1ccc(/C=C2\SC(=S)N(CCC(=O)NNC(=O)c3ccc(O)cc3)C2=O)cc1	-	-	-	23	-	-
CCSc1nc(=S)n(Cc2ccccc2)c(C)c1C(C)=O	-	-	-	-	-	-
COc1ccc(C2C(C(N)=O)=C(C)Nc3nc(CCCO)nn32)cc1OC (stereo not drawn)	-	.	.	-	.	.
COc1ccccc1N(C(=O)CNC(=O)c1ccco1)C(C(=O)NC1CCCC1)c1ccncc1 (stereo not drawn)	-	-	-	-	-	-
COc1ccc(NC(=O)c2ccc3[nH]c(=O)c(=O)[nH]c3c2)c(OC)c1	-	-	-	-	-	-
COc1c(CC=C(C)C)cc(C2CC(=O)c3c(O)cc(O)cc3O2)cc1CC=C(C)C (stereo not drawn)	-	-	-	30	-	-
C/C(=N\NC(=S)NCCc1ccccc1)c1ccc(C)cc1	-	-	-	-	-	-
